Compound activity from PubChem.
Only some compounds are listed: those with a hit (about 6.9% of all), similar ones and a draw of the others.
KB-3-1 cytotox: kills parental KB-3-1 adenocarcinoma cells | AID 1347075 | KB-3-1 viability, CellTiter-Glo ATP luminescence, 72 h | 1.4% of 400,000 active | Potency, µM (doses to about 46.1 µM), usual class: cytotoxic; note: potency is the fitted concentration of half-maximal effect; % is set by controls: 0 for no effect and ±100 for the full control effect; nearly all actives have a fitted effect of over 60% in size
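Screening of KB-3-1 cells (DMEM, 10% FBS, phenol-red free) ran from lowest to highest compound concentration; after 72 h at 37 °C viability was read luminescently and curves fitted.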
SW480 rereplic: induces DNA re-replication in SW480 colon adenocarcinoma cells. 1.8% of 340,000 active. SW480 DNA re-replication, Hoechst DNA content imaging, 48 h. AID 624297. Potency, µM (top dose mostly 46.1 µM), without a hit: at the highest dose re-replication activation, hits mostly activators; note: potency is the fitted concentration of half-maximal effect; % of control where 0% means no effect; nearly all actives have a fitted effect of over 55% in size
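250 cells/well; 23 nL cpd via pin tool; 48 hr, 37 C, 5% CO2; Hoechst 40 min; imager read of total nuclear intensity, ex 405/em 500-530 nm.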
S-ASM inh: blocks human secretory acid sphingomyelinase; P17405; placental ASM, HMU-PC fluorogenic substrate, 60 min; Potency, µM (highest dose often 57.5 µM), inactives show top-dose activity change, negative = inhibition, actives largely listed as inhibitors; 0.006% of 340,000 active; AID 504937; note: potency is the fitted concentration of half-maximal effect
Target sequence (P17405 47-631 limits assumed): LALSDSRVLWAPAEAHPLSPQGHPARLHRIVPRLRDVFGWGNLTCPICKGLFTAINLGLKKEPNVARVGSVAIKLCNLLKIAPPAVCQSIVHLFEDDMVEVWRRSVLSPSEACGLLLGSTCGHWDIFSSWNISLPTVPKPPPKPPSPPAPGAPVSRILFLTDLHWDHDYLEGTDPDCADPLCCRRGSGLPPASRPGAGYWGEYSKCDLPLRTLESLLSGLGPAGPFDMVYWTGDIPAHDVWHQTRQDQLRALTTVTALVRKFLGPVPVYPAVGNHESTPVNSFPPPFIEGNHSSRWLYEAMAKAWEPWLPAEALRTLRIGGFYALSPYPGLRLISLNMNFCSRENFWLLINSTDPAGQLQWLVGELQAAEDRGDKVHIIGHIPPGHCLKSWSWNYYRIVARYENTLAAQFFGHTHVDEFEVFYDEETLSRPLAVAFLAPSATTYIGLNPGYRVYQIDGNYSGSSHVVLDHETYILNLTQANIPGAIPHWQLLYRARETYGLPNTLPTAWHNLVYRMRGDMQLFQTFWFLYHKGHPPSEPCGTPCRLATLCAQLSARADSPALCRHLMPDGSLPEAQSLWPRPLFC
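Human placenta-derived ASM enzyme was preincubated with compound for 10 minutes at room temperature, then given fluorogenic substrate HMU-PC0 (9 uM final) for 60 minutes at 37 °C; a pH 10 stop preceded fluorescence reading at Ex 386/Em 447 nm.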
MCF10A rereplic: induces DNA re-replication in MCF 10a normal breast cells. AID 624296. 2.9% of 350,000 active. MCF 10A DNA re-replication, Hoechst nuclear intensity, 48 h. Potency, µM (highest dose often 46.1 µM), inactives show top-dose activity, positive = re-replication, usual class: activators; note: potency is the fitted concentration of half-maximal effect; % of control where 0% means no effect; nearly all actives have a fitted effect of over 50% in size
Giardia killer: Giardia lamblia killing; Giardia lamblia trophozoite viability; activity change, % at 7.66 µM, hits read low; 0.15% of 340,000 active; AID 540267; in the data active = activity change below about -80%; inconclusive = between about -30% and that limit;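 note: parasites exposed to compound for two days anaerobically before the ATP read; % is set by controls: 0 for no effect and ±100 for the full control effect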
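Luminescence from cellular ATP indicates surviving trophozoites (100 cells/well) following 48 hrs anaerobic compound treatment at 37 deg C; signal develops 15-30 min at room temperature.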
KB-V1 cytotox: KB-V1 MDR subline cytotoxicity. KB-V1 MDR cells viability, CellTiter-Glo, 72 h. Potency, µM (series often up to 46.1 µM), actives largely listed as cytotoxic. 3.4% of 400,000 active; note: potency is the fitted concentration of half-maximal effect; % is set by controls: 0 for no effect and ±100 for the full control effect; nearly all actives have a fitted effect of over 60% in size
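Following 72 h at 37 degrees C with compound, KB-V1 cell viability was read by CellTiter-Glo luminescence, medium being phenol-red-free DMEM plus 10% FBS; concentration-response parameters came from normalized, curve-fitted qHTS data.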
* hit, by the source's call; i = inactive; ? = inconclusive; / = not tested or not shown; [ ] = another dose, or the depositor's remark. Unless noted, calls come from the whole dose curve; as a rule, active = well fitted curve in the direction sought with a large enough effect; inconclusive = small, poorly fitted or top-dose-only effect, or another doubt; inactive = no such curve, though single readings can be large; an effect the other way counts as inactive or inconclusive.

SMILES	KB-3-1 cytotox	SW480 rereplic	S-ASM inh	MCF10A rereplic	Giardia killer	KB-V1 cytotox
Oc1ccc(-c2nc3c4c(ncn3n2)-c2ccccc2CC42CCCC2)cc1	i	1.4%	-10.9%	4.61µM*	0.7	?
O=[N+]([O-])c1ccc(NC(=S)N/C(=N/CS(=O)(=O)c2ccccc2)c2ccccc2)cc1	i	-2.0%	-5.7%	0.4%	5.3	?
Cn1cccc1-c1nc2ccccc2n1Cc1ccccc1	i	6.2%	-4.1%	11.2µM*	-19.6	?
COc1ccc(C2C(C#N)=C(N)Oc3cc(O)ccc32)cc1 (centres undefined)	i	-8.7%[1.84 µM]	-0.6%	7.0%	?	i
O=C(c1cccc(Cl)c1)N1CCN(c2ccc3c(c2)C2CC3CCN2C(=O)OCc2ccccc2)CC1 (centres undefined)	?	/	/	/	/	16.4µM*
Cc1c(/C=C/C(=O)c2cccs2)cnn1C	i	?	116.0%	20.6µM*	4.5	i
CCOc1ccccc1CNC(=O)c1sc2ncccc2c1-n1cccc1	i	/	/	/	/	i
CSc1nnc2c(n1)[nH]c1c(C)cccc12	i	17.4%	-1.7%	0.9%	-12.1	i
COc1ccc(C(=O)NC2CCCc3ccccc32)cc1S(=O)(=O)N1CCOCC1 (centres undefined)	i	10.3µM*	-0.3%	19.6%	2.9	?
CCc1ccccc1NC(=O)C(=O)NCCc1sc(-c2cccc(C)c2)nc1C	i	/	/	/	/	?
COc1ccc(C(=O)c2ccc(Cl)cc2)c2ccccc12	?	?	-1.3%	9.2µM*	11.2	?
Cc1cc(C(=O)Cn2nnc3ccccc3c2=O)c(C)n1-c1ccccc1F	5.17µM*	12.6%	-12.7%	?	-8.5	?
O=C(CCn1c(=O)c2ccccc2n(Cc2cccc(Cl)c2)c1=O)NCCc1ccccc1	i	/	/	/	/	i
Cc1cccc(CN2CCc3c(OCC(=O)N4CCCc5ccccc54)cccc3C2=O)c1	16.4µM*	18.7%	-1.5%	?	18.3	?
CCOC(=O)C1=C(C)NC2=C(C(=O)C(C(=O)OCC)C(c3ccco3)C2)C1c1ccccn1 (centres undefined)	i	6.51µM*	i	372.7%[0.0737 µM]	-12.8	i
O=C(CSc1ncnc2nc[nH]c12)N1CCOCC1	i	18.4µM*	3.0%	8.2µM*	-3.5	i
CC(=O)Nc1ccc(S(=O)(=O)NCCc2ccc(F)cc2)cc1	i	-4.8%	-1.4%	20.1%	3.8	23.1µM*
CN(C(=O)COC(=O)c1n[nH]c2ccccc12)c1ccccc1	i	1.7%	-1.6%	0.9%	0.3	8.2µM*
CCOc1ccc2ncc(S(=O)(=O)c3ccc(C)cc3)c(N3CCC4(CC3)OCCO4)c2c1	?	?	-1.7%	?	1.6	4.11µM*
Cc1cc(N2CCOCC2)n2ncc(-c3ccc(Cl)cc3)c2n1	i	20.6µM*	145.2%	5.8%	-13.0	i
COc1ccc(NC(=O)C2CCC(N3C(=O)C4C5C=CC(C5)C4C3=O)CC2)cc1 (centres undefined)	i	0.9%	-0.5%	-3.3%	-16.5	i
OC(Cc1cccnc1)(c1ccccc1)c1ccccc1	?	1.1%	3.3%	-0.5%	-11.9	18.4µM*
COc1cc(NC(=O)c2sc(C)nc2C)c(OC)cc1NC(=O)c1ccccc1	i	-22.5%	-2.6%	17.9%	-14.2	i
CSc1ccccc1NC(=O)Cn1c(-c2cscn2)nc2ccccc21	i	-9.2%	-2.7%	20.8%	22.2	16.4µM*
CCOc1ccc(-c2nc(N)ncc2-c2ccccc2)c(O)c1	14.6µM*	15.7%	-4.1%	16.8%	?	?
SMILES	KB-3-1 cytotox	SW480 rereplic	S-ASM inh	MCF10A rereplic	Giardia killer	KB-V1 cytotox
Cc1ccc(C)c(Nc2cc(C(=O)NC3CCCC3)c3ccccc3n2)c1	i	/	/	/	/	i
Cc1ccc(C(C[N+](=O)[O-])n2nc(C)cc2C)cc1 (centres undefined)	i	?	0.3%	?	-15.9	i
COc1cc(C(=O)Nc2ccc3c(c2)nc(C)n3C)cc(OC)c1OC	4.11µM*	14.6µM*	1.4%	24.8%	-2.3	i
Cc1cccc(C)c1NC(=O)CCSCCc1ccccn1	i	/	/	/	/	i
CC(O)COCC1OC2OC3C(COCC(C)O)OC(OC4C(COCC(C)O)OC(OC5C(COCC(C)O)OC(OC6C(COCC(C)O)OC(OC7C(COCC(C)O)OC(OC8C(COCC(C)O)OC(OC1C(OCC(C)O)C2OCC(C)O)C(OCC(C)O)C8OCC(C)O)C(OCC(C)O)C7OCC(C)O)C(OCC(C)O)C6OCC(C)O)C(OCC(C)O)C5OCC(C)O)C(OCC(C)O)C4OCC(C)O)C(OCC(C)O)C3OCC(C)O (centres undefined)	i	/	/	/	/	i
COc1cccc(-c2cc(NC=O)c3ncc(-c4ccc(C(C)=O)cc4)n3c2)c1	5.17µM*	/	/	/	/	18.4µM*
Nc1cccc2c1C(=O)N(C(=O)/C=C/c1cccc(F)c1)C2=O	?	18.4µM*	64.7%	?	-5.6	?
N#Cc1c(N)[nH]c(=S)c(C#N)c1-c1ccccc1	i	?	8.3%	?	-4.1	i
Cc1c(NS(=O)(=O)c2ccccc2)cc(C(C)C)c(O)c1S(=O)(=O)c1ccc(Cl)cc1	i	/	/	/	/	i
CC1(C)Cc2c(sc(NC(=O)c3ccco3)c2C#N)C(C)(C)N1	i	-3.9%	-0.6%	2.6%	-27.9	18.4µM*
FC(F)(F)c1cccc(N2CCN(c3ccc4nnc(-c5ccccc5)n4n3)CC2)c1	i	6.1%	?	?	3.1	16.4µM*
CCOC(=O)c1oc2ccc(/C=N/O)c(Cl)c2c1C	i	-1.6%	-12.9%	?	8.8	?
Cc1cccc(C(=O)Nc2ccc(C(=O)Nc3ccc(O)cc3)cc2)c1	i	-0.7%	-1.8%	14.6µM*	-18.4	i
COC(=O)c1nnn(CC(=O)Nc2cc(F)ccc2F)c1C(=O)OC	?	/	/	/	/	i
CCOc1ccc(OCC(O)CNC2CCN(Cc3ccccc3)CC2)cc1 (centres undefined)	?	?	3.8%	?	2.1	16.4µM*
CC1(C)OC(=O)C(=Cc2ccc(-c3ccc(S(N)(=O)=O)cc3)o2)C(=O)O1	i	?	-3.8%	18.4µM*	6.5	i
COc1cc(CNCc2cccnc2)ccc1OCC(=O)NC(C)(C)C	i	-100.9%	6.0%	0.2%	3.8	i
COc1ccc(NC(=O)CN(C)C(=O)c2c(C)nn(Cc3ccc(C)cc3)c2Cl)cc1	i	-3.1%	8.2%	-0.7%	-19.5	i
CCOc1ccc(-c2csc(NC(=O)CSC3=NC(=O)CN3C(C)=O)n2)c2ccccc12	i	0.8%	6.3%	?	2.2	i
Cc1cccc(N(CC(=O)Nc2ccc(Br)cc2)S(C)(=O)=O)c1C	i	/	/	/	/	i
COC(=O)CCN(c1ccccc1)C(CNS(=O)(=O)c1ccccc1)c1ccccc1 (centres undefined)	i	/	/	/	/	i
O=C(NCc1ccccc1)c1cc2ccccc2o1	i	8.8%	-0.3%	-1.0%	3.3	?
